The assay deals with Plasmodium falciparum. Description: GSK_TCMDC: Inhibition of Plasmodium falciparum 3D7 in whole red blood cells, using parasite LDH activity as an index of growth. Test compounds present at 2uM. Type of assay: functional.
In general, Inhibition refers to the change of the read-out against control, counted positive when it falls. Low values mean a weak effect, high ones a strong effect. Regarding `Cl.Oc1ccc(Cc2cc(Oc3c(I)cc(CCc4ncc[nH]4)cc3I)ccc2O)cc1`, the Inhibition was found to be 100%.

Turning to `O=C(NCCNc1ccnc(Nc2ccc(F)cc2)n1)c1cc2ccccc2s1`, the Inhibition amounted to 99%.

Molecule `COc1ccc(C2CC(=O)C3=C(C2)NC(C)=C(C(=O)OC2CCCC2)C3c2cccc(O)c2)cc1OC` (centres undefined) came in with an Inhibition of 100%.

The molecule `CCOc1cc(C(=O)NCCN(C(C)C)C(C)C)ccc1-c1nc2cc(Cl)ccc2[nH]1` displayed an Inhibition of 100%.

As for `CC(=O)N1N=C(c2ccccc2)Sc2c1nc(-c1ccc(Cl)cc1)n2C(C)=O`, the Inhibition stood at 94%.

On to `O=C1C2C(c3ccc(Cl)c(Cl)c3)N3CC(OCc4ccccc4)CC3(C(=O)O)C2C(=O)N1c1ccc(Br)cc1` (centres undefined), for which the Inhibition is 100%.

For `O=C1CN(C(=O)CCC2CCCC2)C(c2ccc(F)cc2)c2cc(F)ccc2N1` (centres undefined), the Inhibition is reported as 100%.

The molecule `CCc1cc2c(=O)c(-c3nc(C)cs3)c([C@H](N)Cc3ccc(O)cc3)oc2cc1O.O=C(O)C(F)(F)F` registered an Inhibition of 100%.

For `Cc1c(S(=O)(=O)Nc2ccc3nccc(N4CC(C)NC(C)C4)c3c2)sc2ccc(Cl)cc12.Cl` (centres undefined), the Inhibition turned out to be 92%.

The molecule `N#Cc1cc([N+](=O)[O-])ccc1-n1nc(-c2cccc(Cl)c2)n(CC2CCCO2)c1=S` (centres undefined) came in with an Inhibition of 91%.

Regarding `Cl.c1cc(-c2cc3ccc(C4=NCCN4)cc3[nH]2)ccc1C1=NCCN1`, the Inhibition came to 97%.

In turn, `Cc1nc(NC2=NCN(CCCN3CCOCC3)CN2)nc2c(C)cccc12` came in with an Inhibition of 89%.

Take `Cn1nc(-c2cccc(CN[C@@H]3CCc4ccc(O)cc43)c2)c2cnc(NC3CCCC3)nc21`: the Inhibition is given as 100%.

As for `CCC(C)NS(=O)(=O)c1ccc2nc(Nc3ccc(C)c(Cl)c3)n([C@H](C)C(C)(C)C)c2c1` (some centres undefined), the Inhibition is recorded as 98%.

The values are drawn from ChEMBL document CHEMBL1157539, “Thousands of chemical starting points for antimalarial lead identification” (Nature, 2010).
